High-throughput results (PubChem BioAssay)
In the library only some 3% were active in any assay of this set; here they are far more common.
PMP22 txn prim = Cell-based coincidence reporter assay to measure PMP22 gene transcription in S16 Pmp22-F2sN cells - Primary screen; S16 Pmp22-F2sN Schwann cells, FLuc/NLuc coincidence luminescence, 24 h; Potency, µM (top dose mostly 57.5 µM), without a hit: at the top dose activity change, negative = inhibition, actives largely listed as inhibitors; hit rate 2% among 43,000; active means clear falling dose curves in both reporters; inconclusive means both reporters move, but less clearly or upward; inactive means either reporter flat; the % is the NLuc reporter signal; further: on the % scale 0 is the no-effect control and ±100 the full control effect
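S16 Schwann cells carrying FLuc/NLuc coincidence reporter in the Pmp22 3' UTR treated with compound 24 h at 37C; FLuc then NLuc luminescence read sequentially by dual-luciferase reagents.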
GALC G270D up = A Novel Cell-Based Assay to Identify Small Molecules for B -Galactocerebrosidase; P54803; 145M-Twi-hGALC-G270D cells (Twitcher mouse brain line with human GALC G270D), HMU-beta-Gal fluorescence, 48 h; Potency, µM (top dose mostly 57.5 µM), hits mostly activators; hit rate 0.1% among 45,000; further: 0% is about no effect; nearly all actives have a fitted effect of over 65% in size
Target sequence (P54803 whole entry G286D): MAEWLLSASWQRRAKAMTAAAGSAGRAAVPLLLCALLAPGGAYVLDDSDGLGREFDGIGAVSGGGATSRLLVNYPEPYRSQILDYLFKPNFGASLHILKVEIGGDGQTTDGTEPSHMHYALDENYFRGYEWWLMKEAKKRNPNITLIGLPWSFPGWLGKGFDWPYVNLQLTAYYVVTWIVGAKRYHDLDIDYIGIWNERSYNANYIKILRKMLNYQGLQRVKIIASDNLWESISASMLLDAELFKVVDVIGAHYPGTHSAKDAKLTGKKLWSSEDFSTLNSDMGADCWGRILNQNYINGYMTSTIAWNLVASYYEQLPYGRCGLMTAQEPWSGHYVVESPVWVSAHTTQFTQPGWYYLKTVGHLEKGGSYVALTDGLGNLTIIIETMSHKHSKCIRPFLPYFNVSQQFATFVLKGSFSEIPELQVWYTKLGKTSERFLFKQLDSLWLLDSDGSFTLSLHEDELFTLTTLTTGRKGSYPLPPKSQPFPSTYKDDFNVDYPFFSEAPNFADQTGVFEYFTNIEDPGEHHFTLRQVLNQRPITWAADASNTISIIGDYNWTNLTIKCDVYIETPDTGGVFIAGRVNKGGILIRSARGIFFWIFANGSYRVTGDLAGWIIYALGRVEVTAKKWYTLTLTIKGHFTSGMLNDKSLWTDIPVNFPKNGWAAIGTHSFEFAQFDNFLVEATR
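Mutant human GALC (G270D), stably expressed in a Twitcher mouse brain cell line lacking endogenous GALC, is measured in live-treated cells via 6-hexadecanoylamino-4-methylumbelliferyl-β-galactoside hydrolysis (0.1 mM final, pH 5.2) with fluorescent detection.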
S16 F2sN tox = Cell viability qHTS assay in S16 Pmp22-F2sN cells; S16 Pmp22-F2sN Schwann cells viability, CellTiter-Glo, 24 h; hit rate 0.48% among 43,000; Potency, µM (titrated, usually from 57.5 µM), for inactives: at the highest dose activity change, negative = cytotoxicity, usual class: cytotoxic; further: on the % scale 0 is the no-effect control and ±100 the full control effect; nearly all actives have a fitted effect of over 65% in size
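Used to flag compounds lowering reporter output through toxicity, this quantitative HTS measures ATP-based CellTiter-Glo luminescence in S16 Pmp22-F2sN Schwann cells after 24 h compound exposure at 37C.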
pS6 MEF inh = Acumen qHTS Assay for Inhibitors of the mTORC1 Signaling Pathway in MEF (Tsc2-/-, p53-/-) Cells: Sytravon; Tsc2-/- p53-/- MEF, phospho-rpS6 immunofluorescence/PI, 24 h; Potency, µM (titrated, usually from 38.3 µM), without a hit: at the top dose activity change, negative = inhibition, usual class: inhibitors; hit rate 0.78% among 44,000;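 further: plate controls were DMSO for no effect and rapamycin for full effect; nearly all actives have a fitted effect of over 50% in size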
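Plate MEFs (Tsc2-/-, p53-/-, empty vector) in DMEM/10% FBS; after 24 h add compound, incubate 24 h at 37 degree Celsius; fix in PFA/TX-100, block, stain phospho-rpS6 and 10 uM PI; scan at 488 nm; report % positive cells.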
p53null 32C kill = qHTS Screen for Compounds that Selectively Target Cancer Cells with p53 Mutations: Cytotoxicity of p53 Null Cells at the Permissive Temperature; H1299-neo p53 null cells, ATP luminescence, 24 h, 32C; Potency, µM (titrated, usually from 46.1 µM), for inactives: top-dose activity change, negative = cytotoxicity, most hits filed as cytotoxic; hit rate 0.62% among 55,000;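 further: 0% = DMSO only and -100% = full killing by 100 µM tamoxifen; nearly all actives have a fitted effect of over 55% in size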
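ATP-content luminescence in p53-null H1299-neo cells after 24 h compound exposure (up to 46 uM) at 32C permissive temperature; 0% and 100% killing set by DMSO and 100 uM tamoxifen; Hill-equation AC50.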
p53null 39C kill = qHTS Screen for Compounds that Selectively Target Cancer Cells with p53 Mutations: Cytotoxicity of p53 Null Cells at the Nonpermissive Temperature | H1299 p53-null (neo) cells, 39C, ATPlite viability, 24 h | Potency, µM (titrated, usually from 46.1 µM), inactives show top-dose activity, negative = cell killing, usual class: cytotoxic | hit rate 0.97% among 55,000;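 further: 0% = DMSO only and -100% = full killing by 100 µM tamoxifen; nearly all actives have a fitted effect of over 50% in size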
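Concentration-response (up to 46 uM) was run for 24 h at the nonpermissive 39C on H1299-p53A138V or H1299-neo cells. ATP content was measured with ATPlite luminescence. AC50 values were Hill-modeled after normalizing between DMSO and 100 uM tamoxifen killing.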
Starred values were filed as active, the others as inactive; i = inactive; ? = inconclusive; . = no result given. Unless noted, the call rests on the fitted dose curve; in most records, active means well fitted curve in the direction sought with a large enough effect; inconclusive means small, poorly fitted or top-dose-only effect, or another doubt; inactive means no such curve, though single readings can be large; an effect the other way counts as inactive or inconclusive. Potency means the concentration at half of the fitted maximal effect.

SMILES	PMP22 txn prim	GALC G270D up	S16 F2sN tox	pS6 MEF inh	p53null 32C kill	p53null 39C kill
CCCOc1ccc(NC(=O)CC2C(=O)N(c3ccccc3)C(=O)N2Cc2ccc(F)cc2)cc1 (stereo not drawn)	.	.	.	0%	-1%	1%
CC1(C)C(=O)N(CC(=O)Nc2ccc(Br)cc2F)c2ccccc21	-2%	i	-1%	-2%	-1%	16%
Brc1ccc(Nc2c3c(nc4nncn24)CCC3)cc1	?	i	-25%	5.8µM*	-7%	-12%
COc1ccc(CCNC(=O)C(C)n2nc(C)c3sc4ccccc4c3c2=O)c(OC)c1 (stereo not drawn)	-10%	i	0%	2.9µM*	-21%	?
O=C(CCS(=O)(=O)c1ccccc1)N(Cc1cccnc1)c1nc2ccc(F)cc2s1	11µM*	i	4.5µM*	?	?	32%
CCC(C(=O)NCCc1ccc(OC)c(OC)c1OC)n1nc(C)c2sc3ccccc3c2c1=O (stereo not drawn)	?	i	?	1%	-11%	1%
O=C(Nc1noc2ccccc12)c1cccc(F)c1	-7%	i	20%	-7%	?	?
O=C(CSc1nnc(-c2ccccc2F)o1)Nc1ccccc1Cl	9%	i	-17%	-3%	-21%	7.9µM*
COc1ccc(CCNC(=O)CCCn2nc(C)c3sc4ccccc4c3c2=O)cc1OC	-32%	i	-10%	18µM*	?	?
Cc1ccc(O)c(NC(=O)c2noc3c2CCCC3)c1	.	.	.	-1%	?	10µM*
COc1ccccc1Nc1nn2c(=O)c3ccc(C(=O)NCc4cccs4)cc3nc2s1	10µM*	i	7.9µM*	-5%	10µM*	?
Cc1nc(-c2ccccc2)sc1-c1ccc(SCC(=O)NCc2ccc(Cl)cc2)nn1	-47%	i	24%	-4%	-9%	-24%
CCCN1C(C(=O)c2ccccc2)=C(OC(=O)COc2ccc(C)cc2)c2ccccc2S1(=O)=O	?	i	-27%	3%	-18%	32µM*
CCCOc1ccc(C2C(=O)N(C3CCC(C)CC3)CC(=O)N2CCc2ccccc2)cc1OC (stereo not drawn)	.	.	.	-8%	-8%	-2%
CCN(CC)CCn1c(=N)n(CCOc2ccccc2Cl)c2ccccc21	?	i	28µM*	5.8µM*	-21%	3.2µM*
C/C(=N/NC(=O)CN1CCN(Cc2ccccc2Cl)CC1)c1ccncc1	.	.	.	.	2%	-4%
O=c1oc2c3c(ccc2c2ccccc12)OCN(Cc1ccc(Cl)cc1)C3	?	i	2%	1%	-8%	8%
O=S(=O)(NCC(c1ccco1)S(=O)(=O)c1cccs1)c1ccccc1 (stereo not drawn)	?	i	32µM*	-16%	4%	34%
Oc1ccc(CN2CCN(c3ccccc3)CC2)c2cccnc12	.	.	.	.	-5%	-10%
Cc1ccc(C)c(S(=O)(=O)NCC(c2ccco2)S(=O)(=O)c2ccc(F)cc2)c1 (stereo not drawn)	-5%	i	2%	7.4µM*	39%	?
Cc1ccccc1CNC(=O)C1CCN(c2nnc(C)c3c(C)n(-c4ccccc4)nc23)CC1	?	i	-3%	-1%	8%	?
Cc1cccc(NC(=O)N2CC=C(c3c[nH]c4ccccc34)CC2)c1C	?	i	-7%	-17%	4%	19%
CCN1CCN(c2cc(C)c3cc(NC(=O)/C=C/c4cccc(Cl)c4)ccc3n2)CC1	?	i	?	?	?	16µM*
CCCC1=Nc2cc(C(=O)N3CCC(C)CC3)ccc2Sc2ccc(C)cc21	-2%	i	1%	-10%	7%	-2%
Cc1ccc(S(=O)(=O)C(CNC(=O)C(=O)NCc2ccccc2C)c2cccs2)cc1 (stereo not drawn)	?	i	-11%	-1%	-3%	19%
SMILES	PMP22 txn prim	GALC G270D up	S16 F2sN tox	pS6 MEF inh	p53null 32C kill	p53null 39C kill
COc1ccccc1NC(=O)c1c(NCc2ccc(OC)c(OC)c2OC)sc2c1CCC2	?	i	?	-15%	-2%	13%
COc1ccc(-n2c(/C=C/c3ccccc3F)nc3cc(OC)c(OC)cc3c2=O)cc1Cl	-29%	i	10µM*	5%	-4%	13%
CCOc1ccc(C(=O)Nc2ccc(C(=O)OCc3cc(=O)n4c(C)csc4n3)cc2)cc1	?	i	-23%	4%	?	13µM*
FC(F)(F)c1cccc(N2CCN(c3ncnc4c3nc3n4CCCC3)CC2)c1	13µM*	i	?	0%	-7%	-15%
Cc1ccccc1Nc1cc(C(=O)NC2CCC(C)CC2)c2ccccc2n1 (stereo not drawn)	-93%	i	8%	-9%	-7%	4%
CSc1ccc(S(=O)(=O)N2CCCC2)cc1	.	.	.	.	-1%	-11%
Cc1ccc(C)c(N2C(=O)N(Cc3ccccc3C)c3ccccc3S2(=O)=O)c1	7%	i	3%	-1%	-2%	-2%
COc1ccc(OC)c(S(=O)(=O)NCC(c2cccs2)S(=O)(=O)c2ccc(F)cc2)c1 (stereo not drawn)	?	i	?	?	-6%	19%
Cc1ccc(-n2c(=O)c3ccc(C(=O)NCc4ccco4)cc3n(Cc3cccc(Cl)c3)c2=O)cc1	-25%	i	-8%	-6%	5%	5%
CCCN(CCC)CCCNC(=O)C1CCN(c2nc3ccc(CC)cc3s2)CC1	?	i	28µM*	16µM*	?	?
O=C(Nc1nc2ccc(F)cc2s1)c1nc(S(=O)(=O)Cc2ccccc2)ncc1Cl	6.2µM*	i	6.3µM*	-8%	11%	?
COc1ccc2nc(NC(=O)c3nc(S(=O)(=O)Cc4ccccc4)ncc3Cl)sc2c1	3µM*	i	5.6µM*	9.3µM*	-26%	?
O=C(Nc1ccc2nc(SCCOc3ccccc3Cl)sc2c1)c1ccc2c(c1)OCO2	-10%	i	-2%	-10%	-9%	-1%
CCCN1CCN(CCCNC(=O)c2cc3c(=O)n(CC)c4ccccc4c3s2)CC1	?	i	-1%	?	3%	-24%
Cc1ccc(NC(=O)CSc2nnc3[nH]c(=O)cc(-c4ccccc4)n23)cc1Cl	?	i	5%	-11%	4µM*	?
Cc1cccc(OC(=O)c2cc(-c3ccc4c(c3)OCCO4)on2)c1C	-14%	i	3%	3%	16µM*	32µM*
COc1cccc2c1cc1c(=O)n(CC(=O)N3CCCCC3)nc(C)n12	-25%	i	0%	-5%	2%	-11%
